Assay [1] is described as follows: reducers of endogenous Her2 protein level, primary screen, SKBR3 breast tumor cells, AlphaScreen, ATP viability (AID 461;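 active = Her2 level under about 52% in both replicate screens, with viability over 70% of control, limit read from the data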;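 for Her2 level: lower value means less Her2 protein in the cells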;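 for viability: percent of carrier control wells set as 100% viability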). The following applies: 18-24 h, measured here: SKBR3 viability, ATP luminescence, at 10 µM.
Assay [2] addresses Receptor tyrosine-protein kinase erbB-2 (Homo sapiens) (UniProt P04626). The assay is described as above. To be noted: 18-24 h, at 10 µM, stronger effect = lower value.
Assay [3] can be described thus: SK-BR-3 cell growth inhibitors, pilot screen, 24 h, human (AID 572).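 Note: compound exposure lasted between 18 and 24 h rather than exactly 24 h; 100% = carrier-treated control wells.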 To be noted: SK-BR-3 viability, CellTiter-Glo luminescence, at 10 µM, stronger effect = lower value.
Assay [4] is described as follows: HUVEC growth inhibition – cell-based, human, primary screen (AID 575;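 active = viability at or below 30% in both replicate assays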;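 note: 100% = median of untreated cell wells with 0.1% DMSO on each plate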). The following applies: HUVEC proliferation, CellTiter-Glo luminescence, 72 h; at 10 µM; stronger effect = lower value. (In general: ATP-based viability assays read luminescence as a measure of living cells.)
Assay [5] is described as follows: growth inhibitors of H69AR lung tumor, primary screen, human, duplicate replicates (AID 580;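 active = viability at or under a set limit in both replicates, limit being median viability minus 3 SD, cut at about 48% in these data, passing the limit was not always enough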;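 note: 100% = mean luminescence of untreated wells and 0% = no signal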). The following applies: H69AR lung tumor cells viability, ATP luminescence, 72 h; at 10 µM; stronger effect = lower value.
Assay [6] in a line: reversal of MRP1-mediated doxorubicin resistance, pilot screen, H69AR cells, doxorubicin co-treatment (AID 601;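 active = viability loss from added drug above about 55%, and viability with drug at most 40%, in both replicates, limit read from the data, passing the limit was not always enough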). To be noted: CellTiter-Glo, 72 h, at 10 µM; for differential viability (reversal): stronger effect = higher value.
Assay [7] is described as follows: 384-well plate pilot, post-Golgi transport modulator project, inhibition of yeast transport mutant growth (AID 636; in the data active = inhibition above about 31%). To be noted: absorbance 615 nm, about 18 h, stronger effect = higher value.
A short description of assay [8]: growth suppression of yeast trafficking mutant, preliminary HTS, modulators of trafficking downstream of Golgi apparatus project, 1536-format plate, OD 615 nm (AID 637; in the data active = inhibition above about 30%). To be noted: yeast transport mutant growth, absorbance 615 nm, 18 h; stronger effect = higher value.
Assay [9] is described as follows: OD615 S. cerevisiae growth inhibition, permissive medium, pilot counter-assay, permissive growth control for S. cerevisiae lifespan shortening project (AID 705;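 active = growth inhibition above 25% in both replicates, a cutoff set 3 SD above the mean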). The following applies: OD615, 24 h, at 10 µM, stronger effect = higher value.
The nature of assay [10]: Restrictive medium S. cerevisiae growth inhibition, OD615, pilot screen of yeast lifespan reduction project, restrictive growth control (AID 706;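 active = growth inhibition above a set limit, 3 SD over mean compound inhibition, in both replicates, cut at about 43% in these data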;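 note: modified DeaD lifespan yeast strain shifted to restrictive glucose medium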). The following applies: OD615, 48 h, at 10 µM, stronger effect = higher value.
The nature of assay [11]: viability gain of MRP-1-high H69AR cells under doxorubicin, pilot screen, MRP-1 activator project, CellTiter-Glo, duplicate (AID 807;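 active = viability increase at or above a cutoff of the median across tested compounds plus 3 SD, cut at about 8.5% in these data, passing the limit was not always enough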;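 note: compound pretreatment 18-22 h then 72 h combined with doxorubicin; 0% = doxorubicin alone and 100% = vehicle without doxorubicin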). To be noted: H69AR viability with doxorubicin, CellTiter-Glo luminescence; at 10 µM; stronger effect = higher value.
Assay [12] is described as follows: growth suppression of beta-catenin knockout HCT116, pilot screen, human colon tumor cells (AID 823;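 active = cell viability at or below a set limit in both duplicate runs, the limit being the all-compound median minus 4 SD, cut at about 23% in these data, passing the limit was not always enough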;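 note: 0% = wells killed by 20 µM Hyamine and 100% = untreated DMSO cell wells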). To be noted: CellTiter-Glo, 60 h, at 10 µM, stronger effect = lower value.
The nature of assay [13]: growth suppression of PTEN-deleted HCT116, pilot screen, cell-based, HCT116 clonal line, CellTiter-Glo (AID 824;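 active = viability at or below 27.92% in each of two runs, the all-compound median minus 4 SD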;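 note: 0% = 20 µM Hyamine control and 100% = vehicle cell control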). The following applies: 60 h, at 10 µM, stronger effect = lower value.
Assay [14] in a line: inhibitors of the yeast RAM network, pilot screen, dse1pr::URA3 reporter, 5-FOA selection (AID 869;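 active = inhibition over a set limit, the all-compound mean plus 3 SD, in both replicate runs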;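 note: 0% = DMSO wells with no growth and 100% = 10 µM 1-NA-PP1 with full growth; RAM network block rescues cells from 5-FOA so hits raise OD615 growth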). To be noted: S. cerevisiae dse1pr::URA3 5-FOA growth, OD615, 2 d; at 10 µM; stronger effect = higher value; strain carries analog-sensitive mutant Cbk1 kinase.
Assay [15] in a line: RAM signaling pathway blockade in yeast – S. cerevisiae, Pdr1DBD-CYC8 efflux-inhibited sensitized strain, primary screen (AID 1298;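 active = RAM network inhibition above 8.4% in each of two replicates, 3 SD over the compound average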;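 note: 0% = DMSO untreated cells without growth and 100% = 10 µM 1-NA-PP1 full growth; higher means more yeast growth rescued from 5-FOA killing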). To be noted: S. cerevisiae cbk1-as DSE1-URA3 strain, 5-FOA growth OD615, 2 d; at 50 µM; stronger effect = higher value.
[16] abbreviates: H69AR cells + 2 uM doxorubicin, measured here: viability with 2 uM doxorubicin, stronger effect = lower value.
The mark [17] stands for this setting: H69AR cells, compound alone cytotoxicity.

SMILES strings stand for the structures. Inconclusive results are not listed. Calls of active or inactive are those of the source.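 Rule for the calls, unless noted: active = viability at or below 10% of carrier control in both of two separate runs; inconclusive = viability at or below 10% in only one of the two runs; inactive = the rest.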

Chain of Receptor tyrosine-protein kinase erbB-2 (Homo sapiens) (P04626 whole entry, looked up): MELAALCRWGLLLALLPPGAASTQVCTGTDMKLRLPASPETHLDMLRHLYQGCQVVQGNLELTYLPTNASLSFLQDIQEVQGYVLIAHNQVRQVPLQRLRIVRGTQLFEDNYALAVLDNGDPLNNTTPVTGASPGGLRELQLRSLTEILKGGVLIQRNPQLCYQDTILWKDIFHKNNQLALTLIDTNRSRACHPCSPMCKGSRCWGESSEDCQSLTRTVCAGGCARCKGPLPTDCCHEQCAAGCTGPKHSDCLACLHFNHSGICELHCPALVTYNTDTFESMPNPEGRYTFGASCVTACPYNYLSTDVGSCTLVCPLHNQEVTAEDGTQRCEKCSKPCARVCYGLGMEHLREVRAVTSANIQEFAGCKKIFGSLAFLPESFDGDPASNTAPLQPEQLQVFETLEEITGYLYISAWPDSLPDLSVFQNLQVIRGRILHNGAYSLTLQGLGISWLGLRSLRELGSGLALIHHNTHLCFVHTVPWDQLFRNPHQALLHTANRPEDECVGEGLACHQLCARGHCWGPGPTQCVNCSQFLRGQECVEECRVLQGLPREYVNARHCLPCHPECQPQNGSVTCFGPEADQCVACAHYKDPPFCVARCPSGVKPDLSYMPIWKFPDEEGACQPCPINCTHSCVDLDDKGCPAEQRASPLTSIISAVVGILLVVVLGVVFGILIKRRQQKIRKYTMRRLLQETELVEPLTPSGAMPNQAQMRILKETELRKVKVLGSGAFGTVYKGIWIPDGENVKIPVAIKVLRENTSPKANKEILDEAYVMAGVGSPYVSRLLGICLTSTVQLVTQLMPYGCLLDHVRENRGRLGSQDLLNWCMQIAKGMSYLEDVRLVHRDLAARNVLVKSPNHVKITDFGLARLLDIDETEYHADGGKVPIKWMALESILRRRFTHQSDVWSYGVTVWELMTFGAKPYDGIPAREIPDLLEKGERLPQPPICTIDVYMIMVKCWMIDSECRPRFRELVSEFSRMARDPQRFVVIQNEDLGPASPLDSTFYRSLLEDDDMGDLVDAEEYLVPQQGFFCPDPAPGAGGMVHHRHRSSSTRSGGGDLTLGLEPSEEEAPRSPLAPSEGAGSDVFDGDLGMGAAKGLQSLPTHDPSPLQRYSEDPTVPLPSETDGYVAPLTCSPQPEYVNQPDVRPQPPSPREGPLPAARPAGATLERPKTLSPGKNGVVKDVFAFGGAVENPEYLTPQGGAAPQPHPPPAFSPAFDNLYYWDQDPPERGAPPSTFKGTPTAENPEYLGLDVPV

On to `O=C(c1ccc(Br)cc1)N1CCN(S(=O)(=O)c2ccccc2)CC1`, for which the viability was 113% in assay [1]; 113% (inactive) in [3]; 103% (inactive) in assay [4]; 92.6% (inactive) in assay [5]; 94.9% in assay [6] (setting [16]); 92.6% in assay [6] (setting [17]). Further, the viability in [12] was 84.7% (inactive); in assay [13], 90.4% (inactive). Further, the Her2 level in [2] is 120% (inactive). In [6] (H69AR cells + 2 uM doxorubicin), the differential viability (reversal) is -2.33% (inactive). Further, the inhibition was 3.33% (inactive) in [7], 2.33% (inactive) in assay [8] and 1.71% (inactive) in assay [14]. In addition, the growth inhibition is 4.02% (inactive) in assay [9] and 11.1% (inactive) in assay [10]. The viability increase in assay [11] is -1.15% (inactive). Moreover, in assay [15], the RAM network inhibition was 1.8% (inactive).

Take `COc1ccc(C/C(N)=N/n2cnnc2)cc1Cl`: the viability in assay [1] was 94%; in [3], 94% (inactive); in assay [4], 103% (inactive); in [5] it was 102% (inactive); in assay [6] (setting [16]), 99.4%; in assay [6] (setting [17]) it was 102%. The viability is 95.7% (inactive) in [12] and 99.8% (inactive) in assay [13]. Moreover, the Her2 level in [2] is 100% (inactive). In addition, the differential viability (reversal) in assay [6] (H69AR cells + 2 uM doxorubicin) was 2.52% (inactive). For the same molecule, the figures for the inhibition in assay [7], in assay [8] and in assay [14] were -2.21% (inactive), -0.83% (inactive) and 1.04% (inactive), respectively. The growth inhibition is -9.88% (inactive) in assay [9] and -12% (inactive) in assay [10]. Moreover, the viability increase in assay [11] is -0.81% (inactive). The RAM network inhibition in assay [15] was 2.47% (inactive).

For the molecule `Cn1c(SCC(=O)Nc2ccc(F)cc2)nnc1-c1cccnc1`, the viability in assay [1] was 93%; in assay [3], 93% (inactive); in assay [4] it was 96.5% (inactive); in [5], 104% (inactive); in assay [6] (setting [16]), 90.8%; in [6] (setting [17]) it was 104%. Also, the results for the viability in [12] and in [13] were 104% (inactive) and 101% (inactive), respectively. Further, the Her2 level in assay [2] was 106% (inactive). The differential viability (reversal) in [6] (H69AR cells + 2 uM doxorubicin) is 12.8% (inactive). Further, the inhibition in assay [7] was -3.87% (inactive); in [8] it was -2.5% (inactive); in [14], 0.43% (inactive). Further, the growth inhibition in [9] was -8.06% (inactive); in assay [10] it was 0.86% (inactive). Further, in assay [11], the viability increase was 2.18% (inactive). In addition, the RAM network inhibition in assay [15] was 4.04% (inactive).

Take `CCOc1ccccc1C(=O)Nc1nnc(CC)s1`: the viability in [1] is 94.5%; in assay [3], 94.5% (inactive); in assay [4], 114% (inactive); in assay [5], 97% (inactive); in assay [6] (setting [16]), 88.7%; in assay [6] (setting [17]), 97%. For the same molecule, the viability is 96.3% (inactive) in assay [12] and 98.3% (inactive) in assay [13]. Besides, the Her2 level in assay [2] was 84% (inactive). Besides, in assay [6] (H69AR cells + 2 uM doxorubicin), the differential viability (reversal) was 8.28% (inactive). Moreover, the inhibition in assay [7] was -1.73% (inactive); in assay [8] it was 3% (inactive); in assay [14] it was 0.31% (inactive). Moreover, the growth inhibition in assay [9] was -0.29% (inactive); in [10], 12.6% (inactive). Also, the viability increase in [11] was -2.43% (inactive). Further, the RAM network inhibition in assay [15] was 1.61% (inactive).

As for `CC(C)(C)NC(=O)Cn1c(=O)oc2ccc(Cl)cc21`, the viability in assay [1] is 96%; in assay [3], 96% (inactive); in assay [4] it was 96.5% (inactive); in [5], 92.9% (inactive); in assay [6] (setting [16]) it was 64.1%; in [6] (setting [17]), 92.9%. Besides, the viability in assay [12] is 106% (inactive); in assay [13], 100% (inactive). Moreover, in assay [2], the Her2 level was 104% (inactive). In assay [6] (H69AR cells + 2 uM doxorubicin), the differential viability (reversal) was 28.8% (inactive). The inhibition in assay [7] was -2.4% (inactive); in assay [8] it was 0.83% (inactive); in [14] it was 0.38% (inactive). The growth inhibition was 5.54% (inactive) in assay [9] and 5.01% (inactive) in assay [10]. The viability increase in assay [11] was -4.63% (inactive). Also, the RAM network inhibition in assay [15] was 7.56% (inactive).

For the molecule `CCn1c(-c2cc(Br)ccc2O)n[nH]c1=S`, the viability in [1] was 99%; in assay [3] it was 99% (inactive); in assay [4], 107% (inactive); in assay [5] it was 98% (inactive); in [6] (setting [16]) it was 97.6%; in [6] (setting [17]) it was 98%. Besides, the viability was 98.9% (inactive) in assay [12] and 96.8% (inactive) in [13]. Besides, the Her2 level in assay [2] is 88.5% (inactive). Also, in assay [6] (H69AR cells + 2 uM doxorubicin), the differential viability (reversal) was 0.39% (inactive). Moreover, the inhibition was -4.59% (inactive) in [7], 3.02% (inactive) in assay [8] and 1.45% (inactive) in [14]. The growth inhibition in assay [9] was -10% (inactive); in assay [10] it was -14.2% (inactive). For the same molecule, the viability increase in [11] was -1.24% (inactive). For the same molecule, in [15], the RAM network inhibition was 0.78% (inactive).

With `COc1cc(NC(=O)CC(C)C)ccc1NC(=O)c1ccco1`, the viability in assay [1] was 94.5%; in [3], 94.5% (inactive); in [4], 103% (inactive); in assay [5], 109% (inactive); in [6] (setting [16]) it was 93.1%; in assay [6] (setting [17]) it was 109%. Besides, the viability is 100% (inactive) in assay [12] and 96.2% (inactive) in assay [13]. Moreover, the Her2 level in assay [2] was 93% (inactive). The differential viability (reversal) in assay [6] (H69AR cells + 2 uM doxorubicin) was 15.9% (inactive). Also, the inhibition in assay [7] is -3.92% (inactive); in assay [8] it was -9.68% (inactive); in assay [14] it was 0.825% (inactive). Moreover, the growth inhibition in assay [9] was -3.81% (inactive); in [10] it was -1.97% (inactive). In assay [11], the viability increase was -0.27% (inactive). Moreover, the RAM network inhibition in assay [15] was 0.51% (inactive).

On to `O=C(Nc1nnc(N2CCCCCC2)s1)c1cc(-c2ccc(Br)cc2)on1`, for which the viability in assay [1] was 97%; in assay [3], 97% (inactive); in [4], 99.2% (inactive); in [5], 99.6% (inactive); in [6] (setting [16]), 86.4%; in assay [6] (setting [17]), 99.6%. The viability in assay [12] is 99.1% (inactive); in assay [13], 95.2% (inactive). Moreover, the Her2 level in assay [2] is 106% (inactive). Besides, the differential viability (reversal) in assay [6] (H69AR cells + 2 uM doxorubicin) was 13.1% (inactive). Moreover, the inhibition is -5.13% (inactive) in [7], 3.67% (inactive) in assay [8] and 1.98% (inactive) in [14]. Also, the growth inhibition in [9] was -14.6% (inactive); in [10], -7.24% (inactive). Moreover, the viability increase in assay [11] is 2.89% (inactive). Moreover, the RAM network inhibition in assay [15] is 9.45% (inactive).

Regarding `CCOCCCNC(=O)c1ccc2c(c1)N(Cc1ccccc1)C(=O)CS2=O` (stereo not given), the viability in assay [1] is 104%; in assay [3], 104% (inactive); in assay [4] it was 103% (inactive); in assay [5], 106% (inactive); in [6] (setting [16]), 96.1%; in [6] (setting [17]), 106%. Also, the viability in [12] is 102% (inactive); in assay [13] it was 93.1% (inactive). For the same molecule, the Her2 level in [2] is 103% (inactive). The differential viability (reversal) in assay [6] (H69AR cells + 2 uM doxorubicin) is 10.2% (inactive). Also, the inhibition in assay [7] was 0.13% (inactive); in assay [8], -10.7% (inactive); in [14], 1.42% (inactive). Moreover, the growth inhibition was -5.99% (inactive) in [9] and 6.05% (inactive) in assay [10]. In addition, the viability increase in assay [11] is -0.16% (inactive). For the same molecule, the RAM network inhibition in assay [15] is -0.72% (inactive).

For the molecule `COc1ccc(OC)c(C2C(C(=O)Nc3ccc(F)cc3)=C(C)Nc3nc(CCCO)nn32)c1` (stereo not given), the viability in assay [1] is 101%; in assay [3], 101% (inactive); in assay [4] it was 91% (inactive); in assay [5], 101% (inactive); in assay [6] (setting [16]), 95.4%; in [6] (setting [17]) it was 101%. Also, the results for the viability in [12] and in assay [13] were 99.6% (inactive) and 99.1% (inactive), respectively. Besides, the Her2 level in [2] is 120% (inactive). In addition, the differential viability (reversal) in assay [6] (H69AR cells + 2 uM doxorubicin) was 5.54% (inactive). Further, the inhibition is 0.13% (inactive) in [7], -0.83% (inactive) in assay [8] and -1.06% (inactive) in [14]. Also, the figures for the growth inhibition in assay [9] and in assay [10] were -9.55% (inactive) and 7.19% (inactive), respectively. The viability increase in assay [11] is -0.62% (inactive). In addition, the RAM network inhibition in assay [15] was -0.42% (inactive).

As usually defined, the viability is a read-out of living cells in per cent, often relative to untreated cells. As usually defined, the inhibition is the drop in the measured response relative to a control, in per cent.

These data come from PubChem BioAssay.
